FEN1 inh = inhibitors of human flap endonuclease 1; Recombinant FEN1 flap cleavage, fluorescence, 15 min; Potency, µM (series often up to 114 µM), for the others: at the highest dose activity change, negative = inhibition, actives largely listed as inhibitors; actives 0.35% (n = 390,000); AID 588795; also: % is scaled to controls: 0 for no effect and ±100 for the full control effect; nearly all actives have a fitted effect of over 65% in size
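Recombinant FEN1 (10 nM) was preincubated with pin-transferred compounds for 15 min at room temperature, then flap DNA substrate (50 nM final) was added. Plates were read at 0 and 15 min, and normalized concentration–response data were fitted to a four-parameter Hill equation.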
POLK inh = inhibitors of human DNA polymerase kappa. AID 588579. purified Pol kappa, fluorescent DNA synthesis assay, 10 min. actives 0.53% (n = 400,000). Potency, µM (titrated, usually from 107 µM), for inactives: at the highest dose activity, negative = inhibition, most hits filed as inhibitors. Q9UBT6; also: % is scaled to controls: 0 for no effect and ±100 for the full control effect
Target sequence (Q9UBT6 whole entry, looked up): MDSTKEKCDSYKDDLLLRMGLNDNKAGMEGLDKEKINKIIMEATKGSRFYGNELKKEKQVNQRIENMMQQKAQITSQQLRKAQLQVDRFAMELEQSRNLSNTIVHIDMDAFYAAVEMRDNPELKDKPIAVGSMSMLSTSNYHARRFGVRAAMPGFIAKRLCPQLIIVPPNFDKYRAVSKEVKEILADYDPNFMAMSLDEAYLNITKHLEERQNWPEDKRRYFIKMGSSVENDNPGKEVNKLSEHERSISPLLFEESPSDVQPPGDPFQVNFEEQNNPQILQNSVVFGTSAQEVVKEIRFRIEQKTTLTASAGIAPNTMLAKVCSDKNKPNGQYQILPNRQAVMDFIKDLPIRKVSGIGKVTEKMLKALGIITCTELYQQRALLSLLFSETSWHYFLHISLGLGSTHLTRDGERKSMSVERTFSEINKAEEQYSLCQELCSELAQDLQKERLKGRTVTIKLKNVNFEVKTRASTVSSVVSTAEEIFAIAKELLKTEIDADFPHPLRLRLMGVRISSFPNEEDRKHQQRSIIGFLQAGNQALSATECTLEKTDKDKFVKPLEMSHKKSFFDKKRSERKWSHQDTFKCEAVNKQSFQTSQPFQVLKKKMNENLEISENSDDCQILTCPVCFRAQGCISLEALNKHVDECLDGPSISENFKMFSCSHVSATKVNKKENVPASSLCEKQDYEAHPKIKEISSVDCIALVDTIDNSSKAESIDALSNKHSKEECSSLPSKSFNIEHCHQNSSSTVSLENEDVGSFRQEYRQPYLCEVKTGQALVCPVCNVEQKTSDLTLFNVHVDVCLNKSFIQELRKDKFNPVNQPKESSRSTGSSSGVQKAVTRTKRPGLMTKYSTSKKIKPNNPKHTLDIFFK
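Fluorescent qHTS in 1536-well format: enzyme (10 nM) and compound sat 15 min at room temperature before 50 nM substrate (final) was added. Signal taken at 0 and 10 min; no-enzyme buffer wells were negative controls.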
WRN inhibitor = blocks human WRN helicase; Q14191; WRN helicase unwinding, fluorescent forked duplex, kinetic; Potency, µM (highest dose often 114 µM), without a hit: at the highest dose activity change, negative = inhibition, most hits filed as inhibitors; actives 0.46% (n = 360,000); AID 651768; also: % is scaled to controls: 0 for no effect and ±100 for the full control effect; nearly all actives have a fitted effect of over 55% in size
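Enzyme (20 nM final) and test compound sit together 15 min at room temperature before substrate addition. Substrate is a single-forked duplex oligonucleotide (100 nM) labelled with fluorophore and quencher, with 2 mM ATP; helicase unwinding raises red fluorescence, read kinetically.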
Pol beta inh = blocks human DNA polymerase beta activity | actives 1.3% (n = 340,000) | P06746 | Potency, µM (series often up to 114 µM), without a hit: top-dose activity change, negative = inhibition, hits mostly inhibitors | Pol beta primer extension/strand displacement, fluorescence kinetic; also: % is scaled to controls: 0 for no effect and ±100 for the full control effect
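Pol beta (10 nM) and compounds were preincubated 15 min at room temperature, then 50 nM substrate (final) started primer extension/strand displacement. Reads were taken at 0 and 10 min; concentration-response data were fitted to a four-parameter Hill equation.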
POLH inh = inhibitors of human DNA polymerase eta | actives 1.2% (n = 390,000) | recombinant Pol eta, fluorescent DNA replication assay | Q9Y253 | Potency, µM (doses to about 114 µM), for the others: top-dose activity change, negative = inhibition, most hits filed as inhibitors; also: % is scaled to controls: 0 for no effect and ±100 for the full control effect
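Pol eta (10 nM) was preincubated with compounds for 15 min at room temperature, after which fluorescent replication substrate (50 nM final) was added to start the reaction. Fluorescence was read kinetically at 0 and 10 min.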
POLI inh = blocks human DNA polymerase iota activity; Q9UNA4; Pol iota fluorescent replication assay, 10 min; Potency, µM (series often up to 115 µM), inactives show at the top dose activity, negative = inhibition, hits mostly inhibitors; actives 1% (n = 390,000)
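Pol iota at 10 nM preincubated 15 min with compounds at room temperature; reaction started with fluorescent substrate, 50 nM final. Fluorescence read kinetically at 0 and 10 min; buffer-only wells as negative control.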
Active calls of the source: *; ! = not confirmed by another sample; [ ] = remark or other dose. Most compounds without a hit are left out; they make up all but 2.4% or so of the library. Calls follow the shape of the dose curve; as a rule, active = well fitted curve in the direction sought with a large enough effect; inconclusive = small, poorly fitted or top-dose-only effect, or another doubt; inactive = no such curve, though single readings can be large; an effect the other way counts as inactive or inconclusive. Potency is read from the fitted curve at half-maximal effect.

Screening CCC(/C=C1\Sc2ccc(OC)cc2N1CC)=C\c1sc2ccc(OC)cc2[n+]1CCCS(=O)(=O)[O-] returned FEN1 inh inconclusive, POLK inh 22.8%[60.1 µM], WRN inhibitor 31.9%, Pol beta inh 8.91µM*, POLH inh inconclusive and POLI inh 120.8%.
`COc1c2c(c(CCC(=O)O)c3c1C=CC(C)(C)O3)OC(C)(C)C=C2` gave FEN1 inh 21.0%, POLK inh -29.1%, WRN inhibitor -16.4%, POLH inh 17.8µM* and POLI inh inconclusive.
Screening CCOC(=O)C1=C(CS(=O)(=O)c2ccc(F)cc2)NC(=O)NC1c1ccc(O)c(O)c1 (configuration not stated) returned FEN1 inh 3.1%, POLK inh 44.7µM*, WRN inhibitor -4.5%[11.6 µM], Pol beta inh inconclusive, POLH inh inconclusive and POLI inh 25.1µM*.
`COc1ccccc1C(C)NCC(=O)NC(=O)NCc1ccco1` (configuration not stated) gave FEN1 inh 3.5%, POLK inh -30.9%, WRN inhibitor -4.6%, POLH inh inconclusive and POLI inh 50.1µM*.
`O=C1Cc2cc(S(=O)(=O)N3CCCCC3)ccc2N1` gave FEN1 inh -4.2%, POLK inh -5.9%, WRN inhibitor 4.5%, Pol beta inh 4.7%, POLH inh -17.2% and POLI inh 23.8%.
For COc1ccc2nc(-c3ccccc3)[nH]c(=O)c2c1 the results were FEN1 inh -8.9%, POLK inh -13.6%, WRN inhibitor 2.5%, POLH inh 2.4% and POLI inh -20.8%.
`O=C(O)CCCCC1CCSS1` (configuration not stated) gave FEN1 inh -10.0%, POLK inh 6.7µM*!, WRN inhibitor -20.8%, Pol beta inh 1.12µM*, POLH inh -0.2% and POLI inh 19.5%.
Screening Cc1ccc(-n2nc(-c3ccco3)cc2C(=O)O)cc1 returned FEN1 inh -8.5%, POLK inh inconclusive, WRN inhibitor 44.7µM*, Pol beta inh inconclusive, POLH inh 14.1µM* and POLI inh 17.8µM*.
Screening Cc1ccc(NC(=O)c2ccc3nc[nH]c3c2)cc1C returned FEN1 inh 7.4%, POLK inh -9.7%, WRN inhibitor -6.9%, Pol beta inh 6.7%, POLH inh -3.3% and POLI inh 80.8%.
For Cc1ccc(S(=O)(=O)N2CCN(c3nc(-c4cccs4)nc4ccccc34)CC2)c(C)c1 the results were FEN1 inh 18.0%, POLK inh -5.6% and POLI inh 44.3%.
For O=C(CCc1nc2sc3c(c2c(=O)[nH]1)CCCC3)Nc1cccc(Cl)c1 the results were FEN1 inh -5.5%, POLK inh -32.5%, WRN inhibitor -19.5%, POLH inh 12.6µM* and POLI inh 79.4µM*.
Cc1ccc(-c2nn3c(C)nnc3s2)cc1NC(=O)c1ccc(-c2cccc(Cl)c2)o1 was read as FEN1 inh inconclusive, POLK inh -24.5%, WRN inhibitor 50.1µM*, Pol beta inh 7.08µM*, POLH inh inconclusive and POLI inh 31.6µM*.
`O=c1cc(-c2ccc(O)cc2)oc2cc(O)c([C@@H]3O[C@H](CO)[C@@H](O)[C@H](O)[C@H]3O)c(O)c12` gave FEN1 inh -6.5%, POLK inh -9.8%, WRN inhibitor -7.6%, POLH inh 8.8% and POLI inh 2.4%.
Cc1ccn2c(=O)nc(SCC(=O)NCc3ccccc3)nc2c1 was read as FEN1 inh 3.5%, POLK inh -33.2%, WRN inhibitor inconclusive, POLH inh 22.4µM* and POLI inh 44.7µM*.
COc1ccc(C(=O)c2cn(Cc3ccc(F)cc3)c3c(F)cc(F)cc3c2=O)cc1 was read as FEN1 inh 89.1µM*, POLK inh -0.8%, Pol beta inh 7.4%, POLH inh -17.8% and POLI inh inconclusive.
For COC(=O)c1ccn(CC(=O)NC2CCCCC2)n1 the results were FEN1 inh -0.2%, POLK inh -20.8%, WRN inhibitor -1.3%, Pol beta inh 39.8µM*, POLH inh inconclusive and POLI inh -20.0%.
CC(=O)N(/N=C1\Sc2ccccc2C1=O)c1cccc(C)c1 was read as FEN1 inh -5.6%, POLK inh 0.7%, WRN inhibitor -12.7%[11.6 µM], Pol beta inh -1.8%, POLH inh 20µM* and POLI inh inconclusive.
For O=C(N/N=C/c1ccc(OCc2ccccc2)cc1)c1ccncc1 the results were FEN1 inh -4.1%, POLK inh 1.5%, WRN inhibitor 1.3%, Pol beta inh 9.0%, POLH inh -6.7% and POLI inh -22.3%.
Screening Cc1cc2oc3ccc(NCCCn4ccnc4)cc3c(=O)c2cc1C returned FEN1 inh 0.4%, POLK inh -41.2%, WRN inhibitor -27.9%, POLH inh 56.2µM* and POLI inh 22.4µM*.
For O=C(CSCC(=O)c1ccc([N+](=O)[O-])cc1)c1ccc([N+](=O)[O-])cc1 the results were WRN inhibitor -9.2%.
Screening CC(=O)Nc1c(O)nc(SCC(=O)Nc2nnc(CC(C)C)s2)[nH]c1=O returned FEN1 inh -2.3%, POLK inh -0.6%, WRN inhibitor 3.7%, Pol beta inh 3.9%, POLH inh 8.7% and POLI inh 3.3%.
For CC(C)(C)c1ccc(C(=O)Nc2nc3nc(-c4ccccc4)cc(=O)n3[nH]2)cc1 the results were FEN1 inh 1.6%, POLK inh -15.8%, Pol beta inh 44.7µM*, POLH inh -21.0% and POLI inh inconclusive.
Screening O=S(=O)(c1ccc(OC(F)(F)F)cc1)N1CCN(c2nc(-c3cccs3)nc3ccccc23)CC1 returned FEN1 inh -21.5%, POLK inh -1.9% and POLI inh 15.2%.
`COc1ccc(/C=N/Nc2ccccc2C(=O)O)cc1Cn1cc([N+](=O)[O-])cn1` gave FEN1 inh -3.1%, POLK inh -19.0%, WRN inhibitor -18.0%, Pol beta inh -4.0%, POLH inh -2.1% and POLI inh inconclusive.
Cc1ccc(C(=O)COc2ccc3ccc(=O)oc3c2)cc1 was read as FEN1 inh -9.6%, POLK inh -9.5%, WRN inhibitor -9.8%, Pol beta inh -3.2%, POLH inh -5.5% and POLI inh 11.7%.
